# Measured values published in the supplement of paper PMC8728848.
# Only a selection was taken, and the strongest signals are over-represented in it overall.
# B1: SfaEH (Escherichia coli), Q1RDG5 (protein)
# chain: LLCRNNQTGQVFNSGDTSFRVNVSPVVQYDKSISVLDLSQLVSCQNEDSTGQNYDYLKILKGSGFSPALDTKTYGRLDFTSRPTGYARQLPLQFDLQVTEAFYQYGVWKPFPAKLYLYPAPGVFGKVINNGDLLATLYVNKFSTKGQEAGERNFTWRFYATNDVYIQTGTCRVSSNNVKVDLPSYPGGPVTVPLTVRCDQTQSVSYTLSGPVTGSGNTVFANTAASGSGGVGIQLSDNVGPVPAGQPRSLGQVGSSPVSLGLKASYALTGQASPTPGAVQSVINVTFSYN
# Assays:
# Assay in all cases: glycan array binding signal (z-score within array); higher = stronger binding
# Settings in all cases: glycan notation: IUPAC condensed, linker removed
# Fuc(a1-2)Gal = molecular target: Fuc(a1-2)Gal
# In short: (§1)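 The binding signal is a Z-score computed within each array. Data were drawn from 3228 arrays in the Consortium for Functional Glycomics database, restricted to those with a known protein sequence. Scores were averaged over arrays of the same protein sequence at different concentrations or buffers, and over linkers, and negative values can be taken as non-binding.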
# [1] = molecular target: Fuc(a1-2)Gal(b1-3)GalNAc(b1-4)[Neu5Ac(a2-3)]Gal(b1-4)Glc
# In short: as §1
# [2] = molecular target: Fuc(a1-2)Gal(b1-3)[Fuc(a1-4)]GlcNAc(b1-2)Man(a1-3)[Fuc(a1-2)Gal(b1-3)[Fuc(a1-4)]GlcNAc(b1-2)Man(a1-6)]Man(b1-4)GlcNAc(b1-4)[Fuc(a1-6)]GlcNAc(b1-4)[Fuc(a1-6)]GlcNAc
# In short: as §1
# [3] = molecular target: Fuc(a1-2)Gal(b1-4)GlcNAc(b1-2)Man(a1-3)[Fuc(a1-2)Gal(b1-4)GlcNAc(b1-2)Man(a1-6)]Man(b1-4)GlcNAc(b1-4)[Fuc(a1-6)]GlcNAc
# In short: as §1
# [4] = molecular target: Fuc(a1-2)Gal(b1-4)[Fuc(a1-3)]GlcNAc(b1-3)Gal(b1-4)[Fuc(a1-3)]GlcNAc(b1-3)Gal(b1-4)[Fuc(a1-3)]GlcNAc
# In short: as §1
# [5] = molecular target: Fuc(a1-2)[Gal(a1-3)]Gal(b1-4)GlcNAc(b1-2)Man(a1-3)[Fuc(a1-2)[Gal(a1-3)]Gal(b1-4)GlcNAc(b1-2)Man(a1-6)]Man(b1-4)GlcNAc(b1-4)GlcNAc
# In short: as §1
# [6] = molecular target: Fuc(a1-2)[Gal(a1-4)]Gal(b1-4)GlcNAc
# In short: as §1
# [7] = molecular target: Fuc(a1-3)[Gal(b1-4)]GlcNAc
# In short: as §1
# [8] = molecular target: Gal(b1-3)GalNAc(a1-3)[Fuc(a1-2)]Gal(b1-4)Glc
# In short: as §1
# [9] = molecular target: Gal(b1-3)GlcNAc(a1-3)Gal(b1-4)GlcNAc
# In short: as §1
# [10] = molecular target: Gal(b1-3)GlcNAc(b1-3)Gal(b1-4)GlcNAc(b1-3)Gal(b1-4)GlcNAc(b1-2)[Gal(b1-3)GlcNAc(b1-3)Gal(b1-4)GlcNAc(b1-3)Gal(b1-4)GlcNAc(b1-6)]Man(a1-6)[Gal(b1-3)GlcNAc(b1-3)Gal(b1-4)GlcNAc(b1-3)Gal(b1-4)GlcNAc(b1-2)Man(a1-3)]Man(b1-4)GlcNAc(b1-4)[Fuc(a1-6)]GlcNAc
# In short: as §1
# [11] = molecular target: Gal(b1-3)[Fuc(a1-4)]GlcNAc(b1-3)Gal(b1-3)[Fuc(a1-4)]GlcNAc
# In short: as §1
# [12] = molecular target: Gal(b1-3)[Neu5Ac(a2-6)]GlcNAc(b1-4)Gal(b1-4)Glc
# In short: as §1
# [13] = molecular target: Gal(b1-4)GlcNAc(b1-2)[Gal(b1-4)GlcNAc(b1-4)]Man(a1-3)[GlcNAc(b1-4)][Gal(b1-4)GlcNAc(b1-2)[Gal(b1-4)GlcNAc(b1-6)]Man(a1-6)]Man(b1-4)GlcNAc(b1-4)GlcNAc
# In short: as §1
# [14] = molecular target: Gal(b1-4)GlcNAc(b1-3)Gal(b1-3)GlcNAc
# In short: as §1
# [15] = molecular target: Gal(b1-4)GlcNAc(b1-3)Gal(b1-4)GlcNAc(b1-3)Gal(b1-4)GlcNAc
# In short: as §1
# [16] = molecular target: Gal(b1-4)GlcNAc(b1-3)Gal(b1-4)GlcNAc(b1-3)Gal(b1-4)GlcNAc(b1-3)Gal(b1-4)GlcNAc(b1-2)Man(a1-3)[Gal(b1-4)GlcNAc(b1-3)Gal(b1-4)GlcNAc(b1-3)Gal(b1-4)GlcNAc(b1-3)Gal(b1-4)GlcNAc(b1-2)Man(a1-6)]Man(b1-4)GlcNAc(b1-4)[Fuc(a1-6)]GlcNAc
# In short: as §1
# [17] = molecular target: Gal(b1-4)GlcNAc(b1-3)Gal(b1-4)GlcNAc(b1-3)Gal(b1-4)GlcNAc(b1-3)Gal(b1-4)GlcNAc(b1-2)[Gal(b1-4)GlcNAc(b1-3)Gal(b1-4)GlcNAc(b1-3)Gal(b1-4)GlcNAc(b1-3)Gal(b1-4)GlcNAc(b1-6)]Man(a1-6)[Gal(b1-4)GlcNAc(b1-3)Gal(b1-4)GlcNAc(b1-3)Gal(b1-4)GlcNAc(b1-3)Gal(b1-4)GlcNAc(b1-2)Man(a1-3)]Man(b1-4)GlcNAc(b1-4)[Fuc(a1-6)]GlcNAc
# In short: as §1
# [18] = molecular target: Gal(b1-4)GlcNAc(b1-3)Gal(b1-4)GlcNAc(b1-3)Gal(b1-4)GlcNAc(b1-3)Gal(b1-4)GlcNAc(b1-3)Gal(b1-4)GlcNAc(b1-2)Man(a1-3)[Gal(b1-4)GlcNAc(b1-3)Gal(b1-4)GlcNAc(b1-3)Gal(b1-4)GlcNAc(b1-3)Gal(b1-4)GlcNAc(b1-3)Gal(b1-4)GlcNAc(b1-2)Man(a1-6)]Man(b1-4)GlcNAc(b1-4)GlcNAc
# In short: as §1
# [19] = molecular target: Gal(b1-4)GlcNAc(b1-3)Gal(b1-4)GlcNAc(b1-6)[Gal(b1-3)]GalNAc
# In short: as §1
# [20] = molecular target: Gal(b1-4)GlcNAc(b1-3)[Gal(b1-4)GlcNAc(b1-6)]Gal(b1-4)GlcNAc
# In short: as §1
# Gal3S6S(b1-4)GlcNAc = molecular target: Gal3S6S(b1-4)GlcNAc
# In short: as §1
# Gal6S(b1-3)GlcNAc6S = molecular target: Gal6S(b1-3)GlcNAc6S
# In short: as §1
# Gal6S(b1-4)Glc = molecular target: Gal6S(b1-4)Glc
# In short: as §1
# GalNAc(b1-4)GlcNAc = molecular target: GalNAc(b1-4)GlcNAc
# In short: as §1
# GalNAc3S(b1-4)GlcNAc = molecular target: GalNAc3S(b1-4)GlcNAc
# In short: as §1
# GalNAc3S(b1-4)GlcNAc3S = molecular target: GalNAc3S(b1-4)GlcNAc3S
# In short: as §1
# [21] = molecular target: GalNAc3S(b1-4)[Fuc(a1-3)]GlcNAc
# In short: as §1
binder,measurement,setting,value
B1,glycan array binding signal (z-score),Fuc(a1-2)Gal,-0.532
same,glycan array binding signal (z-score),[1],-0.413
same,glycan array binding signal (z-score),[2],1.21
same,glycan array binding signal (z-score),[3],-0.238
same,glycan array binding signal (z-score),[4],1.77
same,glycan array binding signal (z-score),[5],-0.531
same,glycan array binding signal (z-score),[6],0.037
same,glycan array binding signal (z-score),[7],-0.018
same,glycan array binding signal (z-score),[8],-0.503
same,glycan array binding signal (z-score),[9],-0.23
same,glycan array binding signal (z-score),[10],3.4
same,glycan array binding signal (z-score),[11],0.274
same,glycan array binding signal (z-score),[12],-0.638
same,glycan array binding signal (z-score),[13],1.56
same,glycan array binding signal (z-score),[14],0.732
same,glycan array binding signal (z-score),[15],0.382
same,glycan array binding signal (z-score),[16],-0.08
same,glycan array binding signal (z-score),[17],3.01
same,glycan array binding signal (z-score),[18],2.05
same,glycan array binding signal (z-score),[19],-0.15
same,glycan array binding signal (z-score),[20],0.131
same,glycan array binding signal (z-score),Gal3S6S(b1-4)GlcNAc,2.12
same,glycan array binding signal (z-score),Gal6S(b1-3)GlcNAc6S,-0.513
same,glycan array binding signal (z-score),Gal6S(b1-4)Glc,-0.148
same,glycan array binding signal (z-score),GalNAc(b1-4)GlcNAc,-0.125
same,glycan array binding signal (z-score),GalNAc3S(b1-4)GlcNAc,-0.199
same,glycan array binding signal (z-score),GalNAc3S(b1-4)GlcNAc3S,0.153
same,glycan array binding signal (z-score),[21],2.28
